Most compounds without a hit are left out; they make up all but 10% or so of the library.
BAZ2B block: blocks human BAZ2B | 4.4% of 360,000 active | AlphaScreen BAZ2B-H3K14Ac peptide displacement | Q9UIF8 | Potency, µM (doses to about 114 µM), for inactives: at the highest dose activity change, negative = inhibition, actives largely listed as inhibitors | AID 504333; further: potency means the concentration at half of the fitted maximal effect; on the % scale 0 is the no-effect control and ±100 the full control effect; nearly all actives have a fitted effect of over 60% in size
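BAZ2B 50 nM plus b-H3(5-23)K14Ac 50 nM, PBS pH 7.4/0.01% Tween-20, 30 min RT; compound added (max 110 uM), 30 min RT; streptavidin donor/Ni-chelate acceptor beads 10 ug/mL final, 20 min dark; AlphaScreen read.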
CtBP-E1A blk: blocks the CtBP interaction with E1A; AlphaScreen GST-E1A/His-CtBP binding, 1536-well; active compounds read low; activity change, % (concentration not given with the values); 0.49% of 340,000 active; AID 651724; in the data active means activity change below about -65%; inconclusive means mostly about -30% to -63%; further: on the % scale 0 is the no-effect control and ±100 the full control effect
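Steps: dispense buffer (Tris pH 8.0, NaCl 300 mM, TCEP 1 mM, BSA, Tween 20); add 5X protein mix (GST-E1A, His-CtBP, 125 nM each); pin 23 nL compound; 2 h at 37 °C, dark; add 5X beads (50 ug/mL); 1 h; read.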
HP1b binding inh: blocks HP1-beta chromodomain binding to methylated histone tails; P83916; AlphaScreen HP1-beta / biotin-H3K9me3 peptide binding; 0.56% of 390,000 active; Potency, µM (top dose mostly 114 µM), inactives show top-dose activity change, negative = inhibition, hits mostly inhibitors; further: potency means the concentration at half of the fitted maximal effect; nearly all actives have a fitted effect of over 70% in size
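HP1-beta protein (50 nM final) preincubated 30 min at room temperature with biotinylated H3(1-18)K9me3 peptide (50 nM) in PBS pH 7.4, 0.01% Tween-20, then compound added for 30 min. AlphaScreen streptavidin donor/nickel chelate acceptor beads (10 ug/mL final), 30 min dark, luminescence read.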
G9a inh: blocks human histone lysine methyltransferase G9a; Q96KQ7; G9a H3K9 monomethylation, AlphaScreen, 2 h; Potency, µM (series often up to 102 µM), for the others: at the highest dose activity, negative = inhibition, usual class: inhibitors; 8.8% of 350,000 active; AID 504332; further: potency means the concentration at half of the fitted maximal effect; on the % scale 0 is the no-effect control and ±100 the full control effect; nearly all actives have a fitted effect of over 75% in size
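Using a bead-based AlphaScreen, monomethylated H3K9 product from 2 h room-temperature reactions (G9a 20 nM, peptide 500 nM, SAM 20 uM) was detected with 0.5 ug/mL rabbit anti-H3K9me1 antibody.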
JMJD2A Tudor: JMJD2A Tudor domain (human) inhibition | O75164 | Potency, µM (titrated, usually from 114 µM), for the others: at the highest dose activity change, negative = inhibition, usual class: inhibitors | AlphaScreen JMJD2A-Tudor / H3K4me3 peptide binding | 4.4% of 390,000 active; further: potency means the concentration at half of the fitted maximal effect; on the % scale 0 is the no-effect control and ±100 the full control effect; nearly all actives have a fitted effect of over 50% in size
Target sequence (O75164 whole entry, looked up, the tested form may be a part): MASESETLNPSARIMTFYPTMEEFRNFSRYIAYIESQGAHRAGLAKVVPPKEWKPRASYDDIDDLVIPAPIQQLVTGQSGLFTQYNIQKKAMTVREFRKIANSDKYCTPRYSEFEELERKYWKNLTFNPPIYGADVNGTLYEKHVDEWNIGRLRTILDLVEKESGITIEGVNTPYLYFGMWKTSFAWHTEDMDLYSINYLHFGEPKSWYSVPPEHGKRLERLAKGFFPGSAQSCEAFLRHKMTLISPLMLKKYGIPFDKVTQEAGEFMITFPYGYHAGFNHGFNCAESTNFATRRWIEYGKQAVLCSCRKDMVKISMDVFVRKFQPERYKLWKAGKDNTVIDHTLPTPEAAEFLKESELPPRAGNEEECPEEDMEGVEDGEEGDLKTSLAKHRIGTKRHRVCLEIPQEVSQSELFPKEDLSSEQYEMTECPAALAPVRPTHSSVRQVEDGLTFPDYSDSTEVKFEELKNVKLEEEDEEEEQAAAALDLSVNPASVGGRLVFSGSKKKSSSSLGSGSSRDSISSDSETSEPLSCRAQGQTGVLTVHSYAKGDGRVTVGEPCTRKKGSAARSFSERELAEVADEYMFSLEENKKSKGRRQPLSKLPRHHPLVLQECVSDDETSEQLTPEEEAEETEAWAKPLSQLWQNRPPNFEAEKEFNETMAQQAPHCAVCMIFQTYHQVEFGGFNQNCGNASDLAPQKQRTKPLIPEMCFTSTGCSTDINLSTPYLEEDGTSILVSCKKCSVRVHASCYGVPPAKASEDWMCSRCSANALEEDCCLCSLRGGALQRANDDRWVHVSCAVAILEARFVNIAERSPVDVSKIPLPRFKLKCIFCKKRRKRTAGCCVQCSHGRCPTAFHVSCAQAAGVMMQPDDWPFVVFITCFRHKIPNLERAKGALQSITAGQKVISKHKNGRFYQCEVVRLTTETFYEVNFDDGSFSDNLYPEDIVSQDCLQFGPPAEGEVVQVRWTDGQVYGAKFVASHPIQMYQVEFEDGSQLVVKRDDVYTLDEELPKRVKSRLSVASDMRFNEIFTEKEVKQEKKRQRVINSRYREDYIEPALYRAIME
Six1-Eya2 inh: Six1/Eya2 interaction inhibition; Q15475+O00167; AlphaScreen GST-Six1/His-Eya2 binding, biochemical; active compounds read low; activity change, % (test concentration not listed); 0.56% of 360,000 active; AID 651725; in the data active means activity change below about -65%; inconclusive means mostly about -30% to -63%; further: on the % scale 0 is the no-effect control and ±100 the full control effect
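Compounds are tested against tagged Six1 and Eya2 proteins bridged by glutathione donor and nickel acceptor beads; after a one-hour incubation at 37 °C without light, AlphaScreen emission is recorded.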
Active calls of the source: *; u = inconclusive; x = no result shown; [ ] = remark or other dose. Unless noted, the call rests on the fitted dose curve; in most records, active means well fitted inhibition curve with a large enough effect; inconclusive means small, poorly fitted or top-dose-only effect; inactive means no such curve, though single readings can be large or run the other way.

SMILES	BAZ2B block	CtBP-E1A blk	HP1b binding inh	G9a inh	JMJD2A Tudor	Six1-Eya2 inh
CCn1c(O)c(C=Nc2ccccc2)n(-c2ccccc2)c1=S	12%	5	1%	7.9µM*	11%[11.4 µM]	3
Cc1cccc(NC(=O)C(=O)N/N=C/c2ccncc2)c1	-10%	0	33%	u	-10%	-10
O=c1[nH]c(SCCc2ccccc2)nc2c1CCC2	x	1	x	x	x	-2
Cc1[nH]c(-c2ccc(F)cc2)cc1C(=O)N1CCN(c2ccccc2F)CC1	u	-4	u	71µM*	u	-9
Cc1cccc(/C=N/NC(=O)CC(=O)NCCc2ccccc2)c1	x	-1	-11%	x	-20%	5
COc1cccc(-c2nc(CCl)cs2)c1OC	u	4	60%	22µM*	50µM*	1
Cc1ccc2cc3c(N)c(C(=O)Nc4c(C)[nH]c(=O)[nH]c4=O)sc3nc2c1	u	-14	33%	10µM*	-28%	-8
CS(=O)(=O)NCCCNc1ccc(C(F)(F)F)cc1[N+](=O)[O-]	-33%	2	9%	-21%	-14%	10
c1c2c(cc3sc(N4CCCCC4)nc13)OCO2	u	-12	-31%	10µM*	-35%	-27
CCCCC(=O)NNC(=S)NC(=O)c1ccc(C)cc1	6%	-3	14%	11µM*	-13%	-4
Cc1cc(C)cc(N(CC(=O)N2CCN(Cc3ccccc3)CC2)S(=O)(=O)c2c(C)noc2C)c1	1%	-24	11%[57 µM]	50µM*	-1%[57.1 µM]	4
Cc1ccc(OCCSc2nnc(-c3ccncc3)n2C)cc1	0%	-2	22%	40µM*	-2%	4
O=S(=O)(Nc1cc(S(=O)(=O)N2CCOCC2)ccc1O)c1ccc2c(c1)OCCCO2	56µM*	3	u	1.3µM*	-32%	-3
COc1ccc(OC)c(S(=O)(=O)N2CCC(C(=O)Nc3ccc(C)c(C)c3)CC2)c1	-7%	-2	11%	18%[0.0925 µM]	-12%	-7
Cc1cc(C)c(S(=O)(=O)/N=C2\C=C(Nc3ccc(C(=O)O)cc3)C(=O)c3ccccc32)c(C)c1	8.9µM*	-72*	u	10µM*	32µM*	u
CCOC(=O)N1CCN(CCC(=O)c2ccc(OC)cc2)CC1	13%	x	45%	10µM*	-15%	-10
COc1ccc(C2CC(=O)Oc3c(C(CCN4CCN(c5ccccc5)CC4)c4ccc(N(C)C)cc4)c(OC)cc(OC)c32)cc1 (centres undefined)	4.5µM*	u	u	u	5µM*	u
COC(=O)/C=C/C(=O)N1CCN(c2ccccc2)CC1	7%	-2	30%	50µM*	-9%	0
O=C1/C(=C\c2ccc(O)c(O)c2)N=C2CCCCCN12	u	-4	-4%	28µM*	3.2µM*	-9
COC(=O)CSc1nc(N)c(NC(=O)c2ccc(OC)c(OC)c2)c(=O)[nH]1	3%	-3	26%	u	-15%	0
COc1cccc(-c2cc(CNC(=O)[C@H]3O[C@@H](n4ccc(N)nc4=O)[C@H](O)[C@@H]3O)no2)c1	x	4	x	x	x	-4
CC(=O)Nc1ccc(-c2ccnc3c2CC(C)(C(=O)Nc2cccc(Oc4ccccc4)c2)O3)cc1 (centres undefined)	x	-10	x	x	x	-11
O=C(CN1C(=O)C2C3C=CC(C3)C2C1=O)OCC(=O)c1ccc(Cl)c([N+](=O)[O-])c1 (centres undefined)	x	3	14%	x	-27%	2
CCOC(=O)c1nc2sc3c(c2c(=O)[nH]1)CCCC3	10%	2	42%	27%[59 µM]	-10%	0
CN(C(=O)CSc1nnc(Cc2cccs2)n1C1CC1)C1CCS(=O)(=O)C1 (centres undefined)	28%	-17	17%	u	-5%	5
SMILES	BAZ2B block	CtBP-E1A blk	HP1b binding inh	G9a inh	JMJD2A Tudor	Six1-Eya2 inh
Cc1cc(=O)n(C(C)c2ccccc2)n1C(C)c1ccccc1 (centres undefined)	x	-6	26%	x	-8%	7
S=c1[nH]cnc2sc(-c3ccccc3)cc12	-4%	-2	16%	35µM*	-21%	-27
O=C(c1ccncc1)N1CCC2(CC1)CN(c1ccccn1)C2	x	x	x	6%[12.7 µM]	x	x
CC(C)NS(=O)(=O)c1ccc(NC(=O)C(C)OC(=O)CCC2CCCC2)cc1 (centres undefined)	0%	8	25%	-1%[12.7 µM]	-4%	3
N#C/C(=C/c1ccc(N2CCCC2)c([N+](=O)[O-])c1)c1nc2ccccc2[nH]1	-5%	-5	8%	11%[2.33 µM]	-12%	-7
O=C(C1CCN(C2CC(=O)N(c3cccc(Cl)c3)C2=O)CC1)N1CCCCCC1 (centres undefined)	3%	7	40%	10µM*	-15%	-6
Cc1ccc(N=N/C(=C\O)C(=O)c2ccncc2)cc1	45µM*	1	-30%	u	u	-20
CCOc1ccc(C(=S)N2CCCC2)c(OCC)c1	-20%	-2	-21%	10µM*	-23%	-1
N#Cc1ccc(C2=NC(C(F)(F)F)(C(F)(F)F)c3c(n(Cc4ccco4)c(=O)[nH]c3=O)N2)cc1	-31%	-10	18%	u	6%	-10
Cc1cc([N+](=O)[O-])cnc1Sc1nccn1C	50µM*	x	35%	18%[59 µM]	-9%	3
CC(C)(C)OC(=O)N1C=CCC1CN1C(=O)COCC1=O (centres undefined)	x	x	41%	x	3%	x
COc1ccc(OCCCn2ccnc2)cc1	22µM*	-8	16µM*	-50%[2.33 µM]	0.89µM*	43
CCOC(=O)c1ccc(N=c2sc(C(=O)OC)cc(=O)n2Cc2ccco2)cc1	u	1	3%	40µM*	u	-1
O=C(/C=C/c1cccc([N+](=O)[O-])c1)NC(=S)Nc1cccc(NC(=O)c2ccccc2Cl)c1	-32%	9	31%	-11%	12%	3
CC1=CC(C)(C)[N+](C)=CN1c1ccccc1	-8%	4	5%	6.3µM*	-9%	9
COc1ccc(/C=C/C(=O)Nc2nc3n(n2)C(c2ccccc2)C=C(c2ccccc2)N3)cc1 (centres undefined)	-19%	x	27%	-9%[59 µM]	-33%	x
COc1ccc(CCNC(=O)COC(=O)CCC(=O)c2ccc(F)cc2)cc1	x	-12	31%	12%	-4%	-3
CC(NC(=O)c1ccc(CS(C)(=O)=O)cc1)C1CC2CCC1C2 (centres undefined)	2%	7	12%	8%	-7%	-4
CCCn1c(CNC(=O)c2ccc(F)cc2)nc2ccccc21	0%	x	29%	3%[59 µM]	-1%	x
NS(=O)(=O)c1cccc(NC(=O)CSc2ncnc3ccccc23)c1	-2%	-10	25%	16%[59 µM]	-11%	-1
COc1ccccc1-n1c(C)nnc1SCC(=O)Nc1cccc(C(C)=O)c1	5%	3	30%	2%[59 µM]	-10%	2
